# NS1 function inh: influenza NS1 inhibition. Potency, µM (highest dose often 46.1 µM). AID 2326. 270,000 compounds, 0.4% hits; also: actives are rising curves; nearly all actives have a fitted effect of over 50% in size
#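 OD600 was taken as the measure of yeast growth restored by compound in an NS1-expressing S. cerevisiae strain. Cells had been washed out of glucose medium and diluted 1:100 into galactose -URA medium, pH 6.0.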
# Shiga toxin inh: Shiga toxin inhibition; AID 2315; inhibition, % at 38.7 µM; Vero cells, Shiga toxin protein synthesis inhibition reporter; 290,000 compounds, 9.2% hits; in the data active = inhibition mostly above about 28%, no sharp cut-off; inactive = mostly below about 43%
# SARS PLpro yeast: blocks SARS-CoV papain-like protease in a yeast assay; S. cerevisiae expressing SARS-CoV PLpro, growth rescue; Potency, µM (titrated, usually from 32.9 µM), usual class: activators; 330,000 compounds, 0.19% hits; AID 485353; also: nearly all actives have a fitted effect of over 55% in size
# CHX counter: counter-screen hit for Shiga toxin inhibitors, cycloheximide; cell reporter, cycloheximide protein synthesis inhibition counterscreen; max response, %; 300,000 compounds, 12% hits; AID 2314; in the data active = max response mostly above about 13%, no sharp cut-off; inactive = mostly below about 14%; also: read at 38.3 µM for the half of the compounds with a filed dose
# Hits are given with their value; - = inactive; ? = inconclusive; . = no result given; + = active, no number. Only some compounds are listed: those with a hit (about 12% of all), similar ones and a draw of the others. Unless noted, calls follow the shape of the full dose curve.
SMILES,NS1 function inh,Shiga toxin inh,SARS PLpro yeast,CHX counter
O=C(N/N=C/c1ccc([N+](=O)[O-])cc1)c1cc(C2CC2)[nH]n1,-,-,-,-
Cc1c(C(=O)N(C)C(C)c2ccccn2)oc2c(F)cccc12 (stereo unspecified),-,75,-,51
C[C@H](CO)N1C[C@H](C)[C@@H](CN(C)C(=O)Nc2ccc(C(F)(F)F)cc2)Oc2ccc(NC(=O)Cc3ccccc3)cc2C1=O,.,.,-,.
Cc1cc(C)cc(N(CC(=O)NC(C)(C)C)C(=O)CNC(=O)c2cccs2)c1,-,-,-,-
Cc1c(C(=O)Nc2cccc(F)c2)cnn1-c1ccccc1,-,63.6,-,39.0
C=C(C)C1CC=C(C)/C(=N\NC(=O)CCc2ccccc2)C1 (stereo unspecified),-,-,-,-
CCCCOc1ccc(NC(=O)C2OC3OC(C)(C)OC3C3OC(C)(C)OC23)cc1 (stereo unspecified),-,-,-,-
Cc1nnc2sc(-c3ccc(N(C)C)cc3)nn2c1=O,-,54,-,28
CCOC(=O)Cc1csc(NS(=O)(=O)c2ccc(OC)cc2)n1,?,-,-,-
CCSC1=NCCN1C(=O)c1ccc(S(=O)(=O)N(C)C)cc1,.,-,-,-
Cc1ccc(CNC(=O)C2(S(=O)(=O)c3ccccc3)CC=CC2)cc1,-,43.7,-,40.6
Oc1ccccc1-c1cc(-c2ccco2)[nH]n1,-,134,-,47
O=C(Nc1ccc(N2CCOCC2)c(Cl)c1)c1ccccc1Cl,-,60.1,-,30.0
CCOC(=O)Cc1csc(NC(=O)Cc2ccccc2)n1,-,-,-,-
CC(C)(C)c1csc(NNC(=O)c2ccc(Cl)cc2)n1,-,64,-,29
CCOC(=O)/C=C/c1cnn(-c2ccccc2)c1,-,168.7,?,88.5
Clc1ccc(-c2nnc(SCc3nc4ccccc4[nH]3)o2)c(Cl)c1,-,-,-,17.4
CCOC(=O)N/N=C1\CCc2ccccc21,-,73,-,38
CC1=CCC2C(=O)N(c3nc(C)cc(C)n3)C(=O)C2C1 (stereo unspecified),-,-,-,-
Cc1ccc(C(=O)Nc2ccc(Cl)cn2)cc1S(=O)(=O)N1CCOCC1,-,61,-,35
CCCCC(=O)OCc1nc(N)nc(Nc2ccccc2C)n1,-,+,-,58.0
O=C(Nc1ccc(Br)cn1)c1ccc(Br)s1,-,107.9,-,61.7
CCN1C/C(=C/c2sccc2C)c2nc3ccccc3c(C(=O)O)c2C1,-,-,-,-
CCO[C@@H]1OC(C(=O)Nc2ccccc2)=C[C@H](c2csc3ccccc23)[C@H]1CCCO,-,-,-,-
CCN(C(=O)COC(=O)CNC(=O)c1ccc(C)s1)c1ccccc1,-,-,-,-
SMILES,NS1 function inh,Shiga toxin inh,SARS PLpro yeast,CHX counter
Cc1nn(-c2ccccc2)c(Cl)c1CN(C(=O)CCl)c1cccc2ccccc12,-,-,-,12.0
Cc1cc(=O)[nH]c(N/N=C/c2ccc([N+](=O)[O-])cc2)n1,.,-,-,-
CCOC(=O)CSc1nc(=O)n2cc(C)ccc2n1,-,-,-,17
Nc1nnc(SCC(=O)Nc2ccccc2)s1,-,-,-,10.2
O=C(c1cc(=O)c2ccccc2o1)N(Cc1ccccc1)C1CCS(=O)(=O)C1 (stereo unspecified),-,-,-,-
O=C(Nc1nnc(Cc2ccc(Cl)cc2)s1)C1CCCO1 (stereo unspecified),-,-,-,-
C/C(=N\NC1=N[C@H]2CS(=O)(=O)C[C@H]2S1)c1ccccc1,-,-,-,-
O=C(Nc1ccccc1NC(=O)c1csnn1)c1csnn1,-,-,-,-
CCOc1ccc(-c2nnc(-c3ccncc3)o2)cc1,-,-,-,50
Fc1ccccc1CCNCc1cccc2ccccc12,-,-,-,17.8
O=C(CCOc1ccccc1)Nc1ccnn1C1CCN(C(=O)CCC(F)(F)F)CC1,-,-,-,23
O=C(COC(=O)c1cc(S(=O)(=O)N2CCOCC2)c(Cl)cc1Cl)NCc1ccco1,.,.,-,.
O=C(CN(Cc1ccc(Cl)cc1)C(=O)CNS(=O)(=O)c1ccccc1)NCC1CCCO1 (stereo unspecified),-,-,-,-
CC(C)c1nnc(NC(=O)c2sc3ccccc3c2Cl)s1,-,67.0,-,29.2
CCOc1ccccc1NC(=O)/C=C/c1ccccc1[N+](=O)[O-],-,-,-,45.4
Cc1cc(NC(=O)CSc2nc(-c3cccs3)nc3ccccc23)no1,.,.,-,.
O=C(C/C=N/OCc1ccc(Cl)cc1Cl)c1ccccc1,-,-,-,20
COc1ccc(CCNc2oc(COc3ccccc3F)nc2C#N)cc1OC,-,-,-,-
Cc1cccnc1NC(=O)c1ccc(OCC2CCCO2)cc1 (stereo unspecified),.,.,-,.
CC(=O)Nc1ccc(Nc2ncnc3c2cnn3-c2cccc(C)c2)cc1,-,54.9,-,33.4
Nc1nonc1C(=O)N/N=C/c1ccc(Br)o1,-,72,-,39
O=C(O)c1ccc(N2C(=O)c3cccnc3C2=O)cc1,.,-,-,19
COc1ccccc1N1C(=O)c2ccc(C(=O)Nc3nccs3)cc2C1=O,.,-,-,-
Cc1ccc(NC(=O)NCc2ccncc2)cc1Cl,-,-,-,-
O=C(N/N=C/c1ccc(O)cc1)c1cccc(C(F)(F)F)c1,-,-,?,-
SMILES,NS1 function inh,Shiga toxin inh,SARS PLpro yeast,CHX counter
CN1CCN(c2ccc(NC(=O)Oc3ccccc3)cc2)CC1,-,-,-,-
CC1CCCCN1C(=O)Cc1ccc(Cl)cc1 (stereo unspecified),-,-,-,13.6
O=C(NCc1ccccn1)c1cc(-c2ccc(-c3ccccc3)cc2)nc2ccccc12,-,128,-,20
O=[N+]([O-])c1cc(-c2ccc(/C=N/n3cnnc3)o2)ccc1Cl,-,-,-,-
OCC1CCCN(C(=S)Nc2ccc(Nc3ccccc3)cc2)C1 (stereo unspecified),-,61,-,29
Cc1n[nH]c(C)c1CCC(=O)N/N=C/c1c[nH]c2ccccc12,-,-,-,-
Cc1ccccc1C(=O)N1CCC(C(=O)NN2C(=O)NC3(CCCCC3)C2=O)CC1,.,.,-,.
COc1ccc(CCNC2=NCCS2)cc1,-,-,-,-
CC(=O)c1ccc(N2CCN(C(=O)CCS(=O)(=O)c3ccc4c(c3)NC(=O)CS4)CC2)cc1,-,54.8,-,43.6
O=[N+]([O-])c1ccc(-c2nc3ccc([N+](=O)[O-])cc3[nH]2)cc1,-,-,-,40.0
Cc1ccc2c(C)c(C(=O)N3CCN(Cc4ccc5c(c4)OCO5)CC3)oc2c1C,-,74.7,-,32.2
CSc1ncccc1C(=O)OCC(=O)c1cccc(Br)c1,.,-,-,-
O=C(COC(=O)Cc1ccccc1[N+](=O)[O-])NC1CCCC1,.,-,-,-
C/C(=N/NS(=O)(=O)c1ccc(Cl)cc1)c1cccc(NC(=O)c2ccc(Cl)cc2Cl)c1,-,84.1,-,33.0
CC(C)NC(=O)CCCC(=O)NC(C)C,-,-,-,-
CCOC(=O)c1c(C)nc(-c2ccccc2)nc1N,-,122.9,-,33.0
Cc1ccc(-n2ncc3c(=O)n(CC(=O)N(C)C)cnc32)cc1C,-,-,-,14

# High-throughput results as filed in PubChem BioAssay.
